# This is a sample that favours compounds with a hit; in the whole collection about 0.86% have one here.
# IDE cell inh: inhibitors of human insulin-degrading enzyme in cells | 320,000 tested, 0.41% active | HEK cells, FAbetaB cleavage, fluorescence polarization | P14735 | AID 434962 | inhibition, % at 5.59 µM;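 active = percent inhibition above the average of all tested compounds plus 3 SD, set per screening campaign, cut at about 16% in these data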;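 also: IDE supplied by intact live HEK cells; FP after avidin binding of uncleaved biotin substrate so inhibition keeps polarization high; 0% = DMSO wells and 100% = 60 µM reference IDE inhibitor Ii1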
# TLR9-MyD88 inh: blocks human TLR9 binding to MyD88; Q9NR96+Q99836; CHO BLA complementation TLR9-MyD88, CCF4 FRET ratio; inhibition, % at 4.98 µM; 340,000 tested, 0.21% active; AID 504734;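 active = inhibition above the mean over all tested compounds plus 3 SD, cut at about 21% in these data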;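 also: 0% = DMSO only wells and 100% = clavulanate BLA inhibitor control wells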
# Target sequence (Q99836 whole entry, looked up): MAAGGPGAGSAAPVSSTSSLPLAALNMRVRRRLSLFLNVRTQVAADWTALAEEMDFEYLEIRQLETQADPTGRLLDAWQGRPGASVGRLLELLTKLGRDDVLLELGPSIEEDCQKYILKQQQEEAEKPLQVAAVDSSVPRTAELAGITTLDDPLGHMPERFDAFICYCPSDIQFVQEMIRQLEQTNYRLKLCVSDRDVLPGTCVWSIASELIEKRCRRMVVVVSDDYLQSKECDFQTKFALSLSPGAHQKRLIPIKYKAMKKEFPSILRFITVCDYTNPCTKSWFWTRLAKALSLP
# Target sequence (Q9NR96 whole entry, looked up): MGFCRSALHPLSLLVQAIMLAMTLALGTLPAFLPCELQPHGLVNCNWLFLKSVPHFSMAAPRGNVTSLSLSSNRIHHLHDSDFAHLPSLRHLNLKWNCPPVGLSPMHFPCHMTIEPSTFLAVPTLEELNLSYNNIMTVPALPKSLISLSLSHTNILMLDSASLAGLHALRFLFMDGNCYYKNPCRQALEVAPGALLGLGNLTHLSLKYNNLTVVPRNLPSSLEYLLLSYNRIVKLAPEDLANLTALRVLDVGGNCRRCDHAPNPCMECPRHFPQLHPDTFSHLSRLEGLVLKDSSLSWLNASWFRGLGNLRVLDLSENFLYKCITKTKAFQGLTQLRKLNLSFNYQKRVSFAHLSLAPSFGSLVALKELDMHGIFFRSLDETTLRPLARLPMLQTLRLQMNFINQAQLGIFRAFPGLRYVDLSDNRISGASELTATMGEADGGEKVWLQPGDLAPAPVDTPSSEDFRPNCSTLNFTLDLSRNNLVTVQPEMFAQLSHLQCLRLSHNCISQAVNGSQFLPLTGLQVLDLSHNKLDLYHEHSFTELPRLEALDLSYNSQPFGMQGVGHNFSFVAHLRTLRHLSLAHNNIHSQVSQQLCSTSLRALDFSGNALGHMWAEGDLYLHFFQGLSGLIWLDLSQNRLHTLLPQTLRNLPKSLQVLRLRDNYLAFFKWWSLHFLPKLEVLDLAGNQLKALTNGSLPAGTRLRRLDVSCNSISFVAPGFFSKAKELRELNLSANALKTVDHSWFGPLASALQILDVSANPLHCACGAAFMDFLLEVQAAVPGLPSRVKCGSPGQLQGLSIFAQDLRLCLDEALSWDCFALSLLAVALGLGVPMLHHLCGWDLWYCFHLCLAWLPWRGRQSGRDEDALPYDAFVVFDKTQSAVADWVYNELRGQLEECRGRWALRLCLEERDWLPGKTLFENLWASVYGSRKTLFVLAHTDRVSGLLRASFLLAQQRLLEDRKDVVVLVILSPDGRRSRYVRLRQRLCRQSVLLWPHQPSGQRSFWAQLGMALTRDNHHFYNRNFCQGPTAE
# IDE cell activ: IDE (human) activation, cell-based; AID 493087; P14735; HEK cells, FAbeta-B cleavage, fluorescence polarization; 0% vehicle, 100% cell-free pure enzyme wells; 340,000 tested, 0.073% active; activation, % at 5.96 µM;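 active = activation above the mean of all tested compounds plus 3 SD, set per screening campaign, cut at about 17% in these data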
# TLR4-MyD88 BLA: TLR4-MyD88 interaction inhibition in cells | O00206+Q99836 | HeLa CL3-4 TLR4/MyD88 BLA complementation, FRET ratio | inhibition, % at 8.4 µM | 200,000 tested, 0.18% active; in the data active = inhibition above about 25%;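 also: 0% = vehicle and 100% = reference inhibitor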
# NOD2 RIPK2 PPI: blocks binding of human NOD2 to RIPK2; O43353; CHO BLA complementation NOD2-RIPK2, CCF4 ratio; inhibition, % at 4.98 µM; 360,000 tested, 0.38% active; AID 624267; in the data active = inhibition above about 21%;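 also: 0% = vehicle only and 100% = reference blocker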
# IDE cell inh cf: confirmation of human insulin-degrading enzyme inhibitors in cells; inhibition, % at 5.59 µM; AID 435028; shares compounds with IDE cell inh; HEK cells, FAbetaB cleavage, fluorescence polarization; 1,200 tested, 51% active;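 active = mean inhibition across triplicate wells above the cutoff set by the earlier primary insulin-degrading enzyme screen, cut at about 16% in these data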;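 also: 0% = DMSO wells and 100% = 60 µM reference IDE inhibitor Ii1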
# HEK cytotox: counter-screen for IDE inhibitors: cytotoxicity in HEK cells; HEK293 cytotoxicity, ATP luminescence; 1,200 tested, 28% active; shares compounds with IDE cell inh; inhibition, % at 5.59 µM; in the data active = inhibition above about 22%;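 also: 0% = vehicle wells and 100% = reference cytotoxic drug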
# TLR9-MyD88 conf: TLR9-MyD88 interaction inhibition, confirmation; shares compounds with TLR9-MyD88 inh; CHO TLR9/MyD88 BLA complementation, CCF4 FRET ratio; inhibition, % at 4.98 µM; 680 tested, 51% active; AID 540250;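 active = mean inhibition across three repeats above about 21% taken from the earlier screen, limit read from the data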;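 also: blue over green emission ratio reports constitutive TLR9 MyD88 association via BLA complementation; 0% = DMSO vehicle wells and 100% = clavulanate BLA inhibitor wells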
# BLA counter-1: counter-screen for TLR9-MyD88 inhibitors: non-selective beta-lactamase inhibitors; shares compounds with TLR9-MyD88 inh; CHO-BLA cells, CCF4 FRET ratio, BLA reporter; inhibition, % at 4.98 µM; 680 tested, 7% active;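 active = mean inhibition above a 50% cutoff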;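 also: counterscreen of TLR9-MyD88 hits on CMV-driven BLA in CHO-K1 cells; 0% = DMSO alone and 100% = clavulanate blocking BLA; higher means less blue over green ratio so more BLA blockade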
# TLR9 CHO cytotox: CHO cell toxicity counter-screen for TLR9-MyD88 inhibitors; shares compounds with TLR9-MyD88 inh; 680 tested, 39% active; inhibition, % at 4.98 µM; TLR9-MyD88 CHO cells cytotoxicity, luminescence; in the data active = inhibition above about 11%
# NOD2-RIPK2 conf: NOD2-RIPK2 interaction inhibition confirmed; shares compounds with NOD2 RIPK2 PPI; CHO cells, NOD2-RIPK2 BLA complementation, CCF4 FRET; AID 624370; 1,200 tested, 70% active; inhibition, % at 4.98 µM;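 active = mean inhibition across replicates above a set limit taken from the earlier primary screen, cut at about 21% in these data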;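 also: 0% = DMSO-only wells and the high end = clavulanate BLA-blocked wells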
# BLA counter-2: NOD2-RIPK2 counterscreen BLA reporter activity; shares compounds with NOD2 RIPK2 PPI; CHO BLA reporter, CCF4 FRET ratio; inhibition, % at 4.98 µM; 1,200 tested, 57% active; AID 624371;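 active = mean inhibition above the low-control mean inhibition plus three low-control SD, cut at about 11% in these data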;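 also: 0% = DMSO only wells and 100% = clavulanate high control wells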
# * = called active by the depositor; . = no result shown.
SMILES,IDE cell inh,TLR9-MyD88 inh,IDE cell activ,TLR4-MyD88 BLA,NOD2 RIPK2 PPI,IDE cell inh cf,HEK cytotox,TLR9-MyD88 conf,BLA counter-1,TLR9 CHO cytotox,others
Cc1ccc(S(=O)(=O)/N=C2/NC(=O)/C(=C/c3cc([N+](=O)[O-])ccc3O)S2)cc1,58*,27*,-45,.,18,80*,5,10,15,-2,
CC(=O)Oc1ccc(/C=C(\NC(=O)c2ccco2)C(=O)Nc2ccc(C(C)=O)cc2)cc1,5,-1,1,.,-1,.,.,.,.,.,
Cc1cccc(N2CCN(C(=O)c3cccc(N4C(=O)C5CC=CC(C)C5C4=O)c3)CC2)c1C (stereo not drawn),53*,11,-58,3,15,36*,19,.,.,.,
Cc1ccccc1-n1c(O)c(/C=C/C=Nc2ccccc2)c(=O)[nH]c1=O,66*,-9,-71,-4,-2,85*,7,.,.,.,
O=C(NCc1ccco1)c1cccc2c1C(=O)c1ccc(N3CCC(Cc4ccccc4)CC3)cc1S2(=O)=O,46*,27*,-17,.,32*,45*,43*,37*,39,6,
COc1ccc(/C=N/N=C2/NC(=O)C(CC(=O)NC(C)C)S2)cc1 (stereo not drawn),4,-4,5,4,0,.,.,.,.,.,
NC(N)=N/N=C/c1ccc(Cl)cc1Cl,23*,-2,-8,.,1,4,25*,.,.,.,
O=C(O)C1CCCN1c1ncnc2ccccc12 (stereo not drawn),1,-6,1,13,0,.,.,.,.,.,
COc1ccccc1NCC(O)COc1ccc(C(C)(C)C)cc1 (stereo not drawn),-3,5,11,-12,-2,.,.,.,.,.,
CCN1C(=O)c2cccc3c(N)ccc(c23)C1=O,24*,25*,0,.,27*,61*,11,13,13,2,NOD2-RIPK2 conf=35*;BLA counter-2=35*
Cc1cccc(NC(=O)CSc2nnnn2-c2cccnc2)c1,-4,-9,5,4,-5,.,.,.,.,.,
CCOC(=O)c1c(C)[nH]c(C(=O)N2CCN(CC)CC2)c1C,0,-2,6,.,-6,.,.,.,.,.,
Cc1ccc(-c2noc(CCC(=O)NCCCN3CCN(c4ccc(F)cc4)CC3)n2)cc1,-1,6,2,7,-9,.,.,.,.,.,
CC(=O)C1=NN(c2ccccc2)C(c2ccc3c(c2)OCO3)N1c1ccc(N2CCOCC2)cc1 (stereo not drawn),3,0,2,-6,7,.,.,.,.,.,
O=c1c2ccccc2sn1-c1ccccc1,64*,54*,-20,9,77*,32*,98*,.,.,.,NOD2-RIPK2 conf=50*;BLA counter-2=10
CC(=O)Oc1ccc(N2C(=O)c3cccc4c([N+](=O)[O-])ccc(c34)C2=O)cc1,18*,23*,-4,.,10,13,68*,32*,43,85*,
CC(=O)Nc1cccc2c1C(=O)N(c1ccccc1C)C2=O,0,2,-3,12,2,.,.,.,.,.,
N#C/C(=C\c1ccc(-c2ccc(C(=O)O)cc2)o1)C(=O)NCC1CCCO1 (stereo not drawn),3,1,5,4,1,.,.,.,.,.,
O=C1CNC(=O)/C(=C/c2cccs2)N1,3,2,8,-1,2,.,.,.,.,.,
C=CCN1C=CC(=CC=C(C#N)C#N)C=C1,23*,-5,-29,.,-22,41*,5,.,.,.,
CCC/C(C#Cc1ccc(N(C)C)cc1)=C1/c2ccccc2C(=O)N1c1ccccc1,22*,29*,-8,.,40*,16,26*,56*,57*,3,NOD2-RIPK2 conf=49*;BLA counter-2=60*
Cc1ccccc1-n1sc2cc(F)ccc2c1=O,72*,36*,-46,0,34*,17*,80*,21*,3,100*,NOD2-RIPK2 conf=47*;BLA counter-2=19*
O=C(O)c1cccc(-c2ccc(/C=N/Nc3ccc([N+](=O)[O-])cc3)o2)c1,18*,19,-10,.,28*,22*,10,.,.,.,NOD2-RIPK2 conf=30*;BLA counter-2=32*
COc1cc(/C=C2\SC(=S)N(Nc3ncc(C(F)(F)F)cc3Cl)C2=O)ccc1O,51*,26*,-87,11,13,129*,7,1,2,4,
N#C/C(=C\c1ccc(O)c(O)c1)C(=O)NCCCc1ccccc1,29*,15,-37,-10,5,38*,14,.,.,.,
SMILES,IDE cell inh,TLR9-MyD88 inh,IDE cell activ,TLR4-MyD88 BLA,NOD2 RIPK2 PPI,IDE cell inh cf,HEK cytotox,TLR9-MyD88 conf,BLA counter-1,TLR9 CHO cytotox,others
O=C1c2cccnc2-c2ncccc21,7,6,3,2,-8,.,.,.,.,.,
CN1OC[C@@H]2CN(S(=O)(=O)c3ccccc3)[C@H](c3cccc(Br)c3)C[C@@H]21,.,-9,-2,.,-10,.,.,.,.,.,
COC(=O)c1ccccc1NC(=O)CSc1nccc(C)n1,-1,10,0,12,4,.,.,.,.,.,
COc1cccc(C2C=C(c3ccc(Br)s3)Nc3ncnn32)c1OC (stereo not drawn),32*,27*,-50,21,31*,6,21,5,5,2,
COc1ccc(NC(=O)C(Cl)=C(Cl)Cl)cn1,.,6,4,2,-3,.,.,.,.,.,
CCCc1c(-c2ccc(Cl)cc2)ncn1Cc1cccc(-c2ccccc2)c1,.,.,.,.,-13,.,.,.,.,.,
CN(C)c1cc[n+](CC(=O)c2ccc(-c3ccccc3)cc2)cc1,22*,3,-15,-4,-10,23*,83*,.,.,.,
O=c1c2cc(F)ccc2sn1-c1ccccc1,60*,40*,-25,.,48*,33*,83*,36*,-2,97*,NOD2-RIPK2 conf=50*;BLA counter-2=12*
CC(=O)Nc1cc(-c2cccc(F)c2)cn2c(-c3ccc(F)c(Cl)c3)cnc12,.,.,.,.,1,.,.,.,.,.,
COc1ccc(N=Cc2sc(O)c3ccccc23)cc1,61*,22*,-66,21,2,90*,10,21*,18,-1,
COc1cc(/C=C/C(=O)Nc2cc(C(F)(F)F)ccc2Cl)cc(OC)c1OC,17*,3,-5,-4,-9,4,16,.,.,.,

# Screens from PubChem BioAssay.
